The results in this text go back to ChEMBL document CHEMBL1961873, “Compounds: GSK PKIS; Assays: Nanosyn kinase panel” (2012).

As usually defined, the inhibition is the change of the read-out against control, counted positive when it falls.

Test [1] has as its target Casein kinase I isoform gamma-2 (Homo sapiens) (UniProt P78368). Particulars: at 1 µM.
The target of test [2] is Casein kinase I isoform gamma-3 (Homo sapiens) (UniProt Q9Y6M4). The settings on record: at 0.1 µM.
For test [3] the target is unchanged. The settings on record: at 1 µM.
The target of test [4] is Cyclin-dependent kinase 1 (Homo sapiens) (UniProt P06493). Particulars: at 0.1 µM.
The target is the same in test [5]. Particulars: at 1 µM.
For test [6], the target named is Cyclin-dependent kinase 2 (Homo sapiens) (UniProt P24941). Particulars: at 0.1 µM.
Test [7] has the same target. The settings on record: at 1 µM.
For test [8] the target is unchanged. The settings on record: at 0.1 µM. The source holds these as a separate data set.
Test [9] shares this target. Particulars: at 1 µM. This is another data set of the same source.
Test [10] addresses T1, CDK3/Cyclin E (Homo sapiens) (UniProt P24864+Q00526). The settings on record: at 0.1 µM.
The target in test [11] is T1, CDK3/Cyclin E (Homo sapiens). Particulars: at 1 µM.
The target of test [12] is Cyclin-dependent kinase 4 (Homo sapiens) (UniProt P11802). The settings on record: at 0.1 µM.
The target is the same in test [13]. Particulars: at 1 µM.
Test [14] has as its target Cyclin-dependent kinase 5 (Homo sapiens) (UniProt Q00535). Particulars: at 0.1 µM.
Test [15] shares this target. The settings on record: at 1 µM.
Test [16] addresses Cyclin-dependent kinase 6 (Homo sapiens) (UniProt Q00534). Particulars: at 0.1 µM.
For test [17] the target is unchanged. The settings on record: at 1 µM.
Test [18] has as its target Dual specificity protein kinase CLK2 (Homo sapiens) (UniProt P49760). The settings on record: at 0.1 µM.
The target is the same in test [19]. Particulars: at 1 µM.
Test [20] addresses Dual specificity protein kinase CLK3 (Homo sapiens) (UniProt P49761). Particulars: at 0.1 µM.

Chain of Casein kinase I isoform gamma-2 (Homo sapiens) (P78368 whole entry, looked up, canonical isoform): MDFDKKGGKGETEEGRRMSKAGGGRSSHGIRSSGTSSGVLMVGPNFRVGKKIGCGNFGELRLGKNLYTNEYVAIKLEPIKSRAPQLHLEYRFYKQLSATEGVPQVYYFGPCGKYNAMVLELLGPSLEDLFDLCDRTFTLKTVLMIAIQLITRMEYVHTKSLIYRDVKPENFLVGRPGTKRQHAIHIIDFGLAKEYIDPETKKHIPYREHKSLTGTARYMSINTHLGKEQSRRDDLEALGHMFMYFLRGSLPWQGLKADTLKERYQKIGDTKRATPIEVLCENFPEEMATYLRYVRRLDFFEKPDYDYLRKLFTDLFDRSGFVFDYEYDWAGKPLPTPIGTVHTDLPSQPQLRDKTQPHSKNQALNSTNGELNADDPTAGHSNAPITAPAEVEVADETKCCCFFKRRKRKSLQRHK
Chain of Cyclin-dependent kinase 6 (Homo sapiens) (Q00534 whole entry): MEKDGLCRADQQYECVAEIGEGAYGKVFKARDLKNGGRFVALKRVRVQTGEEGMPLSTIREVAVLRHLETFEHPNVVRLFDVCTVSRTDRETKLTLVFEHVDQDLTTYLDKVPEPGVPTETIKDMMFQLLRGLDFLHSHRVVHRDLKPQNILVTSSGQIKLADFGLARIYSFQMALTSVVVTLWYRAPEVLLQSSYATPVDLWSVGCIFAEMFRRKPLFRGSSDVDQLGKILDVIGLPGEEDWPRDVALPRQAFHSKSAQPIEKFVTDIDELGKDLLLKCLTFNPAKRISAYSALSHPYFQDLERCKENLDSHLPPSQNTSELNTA
Chain of Dual specificity protein kinase CLK3 (Homo sapiens) (P49761 whole entry, looked up): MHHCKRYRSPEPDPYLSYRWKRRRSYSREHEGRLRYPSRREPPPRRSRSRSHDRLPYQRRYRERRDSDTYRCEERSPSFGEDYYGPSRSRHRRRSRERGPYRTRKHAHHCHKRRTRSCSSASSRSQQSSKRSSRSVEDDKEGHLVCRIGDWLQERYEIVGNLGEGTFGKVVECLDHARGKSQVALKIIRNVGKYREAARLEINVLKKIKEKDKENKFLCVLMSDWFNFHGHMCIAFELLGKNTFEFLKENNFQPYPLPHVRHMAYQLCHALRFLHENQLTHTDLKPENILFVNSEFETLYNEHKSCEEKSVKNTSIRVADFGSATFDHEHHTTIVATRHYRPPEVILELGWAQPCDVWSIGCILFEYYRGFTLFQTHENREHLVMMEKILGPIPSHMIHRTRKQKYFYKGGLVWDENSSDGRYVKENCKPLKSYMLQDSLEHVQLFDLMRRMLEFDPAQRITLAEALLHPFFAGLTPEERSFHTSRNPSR
Chain of Dual specificity protein kinase CLK2 (Homo sapiens) (P49760 whole entry, looked up): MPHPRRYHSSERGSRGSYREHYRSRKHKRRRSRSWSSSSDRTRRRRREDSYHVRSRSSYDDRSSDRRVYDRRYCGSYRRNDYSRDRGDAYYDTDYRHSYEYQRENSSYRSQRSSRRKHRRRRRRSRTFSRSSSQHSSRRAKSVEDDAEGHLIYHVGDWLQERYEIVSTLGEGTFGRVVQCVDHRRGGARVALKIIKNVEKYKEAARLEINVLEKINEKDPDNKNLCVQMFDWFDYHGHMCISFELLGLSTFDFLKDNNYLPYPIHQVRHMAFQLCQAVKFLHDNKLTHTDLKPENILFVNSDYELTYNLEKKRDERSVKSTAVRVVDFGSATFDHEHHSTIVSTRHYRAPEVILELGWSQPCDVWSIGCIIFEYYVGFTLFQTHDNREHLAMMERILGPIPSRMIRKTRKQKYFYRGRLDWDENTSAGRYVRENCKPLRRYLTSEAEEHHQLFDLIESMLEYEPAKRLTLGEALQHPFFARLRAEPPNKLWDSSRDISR
Chain of Cyclin-dependent kinase 5 (Homo sapiens) (Q00535 whole entry, looked up): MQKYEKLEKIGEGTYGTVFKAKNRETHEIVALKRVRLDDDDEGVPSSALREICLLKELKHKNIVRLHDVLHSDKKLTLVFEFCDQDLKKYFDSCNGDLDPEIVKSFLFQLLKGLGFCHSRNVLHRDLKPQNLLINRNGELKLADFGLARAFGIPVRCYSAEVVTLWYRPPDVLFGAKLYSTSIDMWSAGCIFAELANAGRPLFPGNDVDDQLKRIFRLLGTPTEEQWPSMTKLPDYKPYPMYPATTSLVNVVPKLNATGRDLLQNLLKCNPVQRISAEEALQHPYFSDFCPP
T1 sequence (P24864 whole entry, looked up): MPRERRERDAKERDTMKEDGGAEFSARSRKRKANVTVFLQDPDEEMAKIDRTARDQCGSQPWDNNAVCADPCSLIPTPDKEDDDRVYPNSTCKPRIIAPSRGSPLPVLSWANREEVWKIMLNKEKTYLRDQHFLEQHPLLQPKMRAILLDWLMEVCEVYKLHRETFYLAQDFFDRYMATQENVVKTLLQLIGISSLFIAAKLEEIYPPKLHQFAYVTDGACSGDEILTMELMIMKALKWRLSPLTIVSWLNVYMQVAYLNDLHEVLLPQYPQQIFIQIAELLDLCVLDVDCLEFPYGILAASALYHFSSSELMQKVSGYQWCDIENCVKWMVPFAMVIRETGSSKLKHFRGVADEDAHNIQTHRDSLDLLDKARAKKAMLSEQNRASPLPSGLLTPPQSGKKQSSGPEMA
T1 sequence (Q00526 whole entry, looked up): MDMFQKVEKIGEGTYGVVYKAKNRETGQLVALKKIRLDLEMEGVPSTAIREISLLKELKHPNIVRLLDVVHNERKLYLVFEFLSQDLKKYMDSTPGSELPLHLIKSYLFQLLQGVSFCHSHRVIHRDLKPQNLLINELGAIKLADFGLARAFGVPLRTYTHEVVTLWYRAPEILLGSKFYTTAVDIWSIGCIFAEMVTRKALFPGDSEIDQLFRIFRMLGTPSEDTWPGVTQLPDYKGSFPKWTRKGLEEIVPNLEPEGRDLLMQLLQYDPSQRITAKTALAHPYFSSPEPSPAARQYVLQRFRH
Chain of Cyclin-dependent kinase 1 (Homo sapiens) (P06493 whole entry, looked up): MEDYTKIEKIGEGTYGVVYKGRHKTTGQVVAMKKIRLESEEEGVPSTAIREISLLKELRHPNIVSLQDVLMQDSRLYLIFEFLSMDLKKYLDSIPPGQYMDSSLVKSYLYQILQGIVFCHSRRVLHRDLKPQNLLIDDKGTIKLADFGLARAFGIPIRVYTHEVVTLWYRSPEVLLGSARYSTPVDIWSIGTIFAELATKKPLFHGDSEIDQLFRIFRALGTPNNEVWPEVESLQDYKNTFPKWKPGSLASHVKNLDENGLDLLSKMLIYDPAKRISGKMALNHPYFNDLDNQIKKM
Chain of Cyclin-dependent kinase 4 (Homo sapiens) (P11802 whole entry): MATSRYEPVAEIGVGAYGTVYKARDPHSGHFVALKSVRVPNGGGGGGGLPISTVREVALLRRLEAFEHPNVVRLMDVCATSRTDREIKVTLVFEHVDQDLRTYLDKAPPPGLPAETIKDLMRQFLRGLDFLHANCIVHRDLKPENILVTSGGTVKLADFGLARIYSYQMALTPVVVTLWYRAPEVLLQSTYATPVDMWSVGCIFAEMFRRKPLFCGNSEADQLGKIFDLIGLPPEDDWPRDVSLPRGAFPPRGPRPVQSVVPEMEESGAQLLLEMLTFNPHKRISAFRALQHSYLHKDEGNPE
Chain of Casein kinase I isoform gamma-3 (Homo sapiens) (Q9Y6M4 whole entry, looked up, canonical isoform): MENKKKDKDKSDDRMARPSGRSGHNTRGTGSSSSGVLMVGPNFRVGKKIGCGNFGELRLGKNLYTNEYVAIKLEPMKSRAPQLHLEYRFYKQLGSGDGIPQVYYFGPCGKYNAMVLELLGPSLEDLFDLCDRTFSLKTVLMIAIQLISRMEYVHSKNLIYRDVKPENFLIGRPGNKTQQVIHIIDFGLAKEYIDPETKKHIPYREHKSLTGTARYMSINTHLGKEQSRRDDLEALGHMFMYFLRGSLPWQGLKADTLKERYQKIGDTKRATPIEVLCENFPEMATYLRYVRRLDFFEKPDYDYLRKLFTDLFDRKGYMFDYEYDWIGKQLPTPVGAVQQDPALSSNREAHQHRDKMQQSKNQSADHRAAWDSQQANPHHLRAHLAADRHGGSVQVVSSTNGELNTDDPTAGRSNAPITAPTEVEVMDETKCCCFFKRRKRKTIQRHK

For the compound `COc1cccc(COc2cc(-n3cnc4ccccc43)sc2C(N)=O)c1`, the inhibition in test [1] was 1.17%; in test [2], 0.42%; in test [3], 1.21%; in test [4] it was 0.45%; in [5], -0.26%; in [6], 0.15%. Besides, the inhibition in [7] is -0.04%; in test [8], -0.91%; in test [9], -0.85%; in test [10], -1.38%; in test [11] it was -2.65%; in test [12], 0.26%. The inhibition in [13] is 1.36%; in [14], -0.51%; in test [15], -0.16%; in test [16], -4.03%; in test [17], -1%; in test [18] it was 0.48%. For the same compound, the inhibition in [19] is 1.3%; in [20] it was -0.79%.

As for `Nc1nonc1-c1nc2cnccc2n1C1CCCCC1`, the inhibition is 0.45% in test [1]; -1.94% in [2]; 1.85% in test [3]; 5.2% in test [4]; 24.5% in test [5]; 7.81% in test [6]. Also, the inhibition is 44.6% in test [7]; 8.62% in test [8]; 41.5% in test [9]; 4.5% in [10]; 11.3% in test [11]; 0.8% in [12]. For the same compound, the inhibition in test [13] was 5.81%; in test [14] it was 5%; in test [15], 18%; in test [16], -5.33%; in test [17] it was 1.64%; in test [18], 3.99%. In addition, the inhibition in [19] was 39.2%; in [20] it was -0.8%.

In the case of `CCn1c(-c2nonc2N)nc2c(C#CC(C)(C)O)ncc(OC[C@@H]3CCCN3)c21`, the inhibition in test [1] is 2.18%; in test [2], 0.87%; in [3] it was 3.35%; in [4], -0.63%; in [5] it was 0.58%; in test [6], -1.52%. In addition, the inhibition is -0.07% in [7]; -0.64% in [8]; -0.07% in test [9]; -0.42% in [10]; -4.39% in test [11]; 0.04% in test [12]. For the same compound, the inhibition in [13] is 1.01%; in test [14], -0.13%; in test [15], -0.81%; in test [16], -2.82%; in [17], -5.08%; in [18], 1.88%. The inhibition in [19] turned out to be 9.59%; in [20], 0.26%.

On to `CCn1c(-c2nonc2N)nc2c(C#CC(C)(C)O)ncc(OCC3CCNCC3)c21`, for which the inhibition is 0.7% in [1]; -1.65% in [2]; -0.62% in test [3]; -0.87% in test [4]; 4.13% in [5]; -0.3% in test [6]. Moreover, the inhibition in test [7] is 4.17%; in test [8] it was 6.49%; in test [9], 9.55%; in [10] it was 7.2%; in test [11], 1.62%; in test [12], -1.61%. In addition, the inhibition was 3.91% in test [13]; 1.05% in test [14]; 5.69% in test [15]; -0.95% in test [16]; 4.82% in [17]; 5.25% in test [18]. Further, the inhibition in test [19] is 29.4%; in test [20], -2.14%.

Regarding `COc1cc2c(cc1Nc1nc(Nc3ccsc3C(N)=O)c3cc[nH]c3n1)N(C(=O)CN(C)C)CCC2`, the inhibition in test [1] was -7.97%; in test [2] it was 1.11%; in test [3], 10.3%; in [4], 5.37%; in [5], 6.76%; in test [6], 4.39%. For the same compound, the inhibition in test [7] was 6.12%; in test [8], 0.86%; in [9] it was -1.41%; in test [10], 0.3%; in test [11] it was -1.3%; in test [12] it was 3.79%. The inhibition is 5.67% in test [13]; 0.94% in test [14]; -0.24% in test [15]; 5.85% in test [16]; 6.19% in test [17]; 15.6% in test [18]. Further, the figures for the inhibition in [19] and in [20] were 72% and 1.22%, respectively.

`COc1cccc(-n2ncc3c(N/N=C/c4ccncc4)ncnc32)c1`: the inhibition in test [1] is 9.79%; in [2] it was 5.28%; in [3], 6.59%; in [4], 45%; in test [5] it was 81.8%; in [6], 47%. The inhibition in test [7] was determined as 76.8%; in test [8], 24.6%; in test [9] it was 65.2%; in [10], 12.2%; in test [11], 49.4%; in [12], 16.5%. For the same compound, the inhibition in test [13] amounted to 52.6%; in test [14], 39.7%; in test [15], 78.8%; in [16], 15.4%; in [17] it was 51.1%; in test [18], 4.97%. For the same compound, the inhibition in test [19] was 35%; in test [20], 4.27%.

As for `CCn1c(-c2nonc2N)nc2c(C#CCN)ncc(OCCCN)c21`, the inhibition in test [1] is -2.49%; in [2], -1.84%; in test [3] it was -2.94%; in test [4], 3.69%; in [5], 2.18%; in test [6], 0.26%. Moreover, the inhibition was 0.59% in test [7]; 2.03% in [8]; 2.69% in test [9]; 2.51% in [10]; 2.11% in test [11]; -2.32% in test [12]. Further, the inhibition in test [13] is -2.14%; in [14], 1.95%; in [15], 1.6%; in [16], 0.56%; in [17], -5.81%; in [18], 1.13%. For the same compound, the inhibition in test [19] is 0.74%; in test [20] it was -0.24%.

Consider `NS(=O)(=O)c1ccc(N/C=C2\C(=O)Nc3ccc4ncsc4c32)cc1`, for which the inhibition came to 11.1% in test [1]; 5.65% in test [2]; 14.4% in test [3]; 25% in test [4]; 62.4% in [5]; 82.7% in test [6]. For the same compound, the inhibition was 94.4% in [7]; 70.8% in test [8]; 75% in [9]; 75.5% in test [10]; 94.7% in [11]; 30.7% in test [12]. The inhibition is 64.6% in test [13]; 60.7% in test [14]; 72.8% in test [15]; 36.8% in test [16]; 69% in test [17]; 11.6% in [18]. Further, the figures for the inhibition in [19] and in [20] were 64.1% and 1.81%, respectively.

For `COc1cc(C=NNc2ncnc3c2cnn3Cc2ccccc2)ccc1O`, the inhibition is -3.09% in test [1]; 0.15% in [2]; -1.86% in test [3]; 3.83% in [4]; 14.8% in test [5]; 0.83% in test [6]. In addition, the inhibition is 0.3% in [7]; -0.38% in [8]; 6.08% in test [9]; 0.9% in test [10]; 2.73% in test [11]; 0.2% in [12]. Besides, the inhibition was 5.23% in test [13]; 2.79% in test [14]; 16.2% in test [15]; -0.46% in test [17]; -0.27% in test [18]; 3.62% in test [19]. Also, the inhibition in test [20] amounted to 0.25%.

For `Fc1ccc(-c2ncn(C3CCNCC3)c2-c2ccnc(Oc3ccccc3)n2)cc1`, the inhibition in test [1] is 2.3%; in [2], -1.46%; in test [3], 10%; in [4] it was -3.4%; in test [5], -1.98%; in test [6] it was -3.24%. Also, the inhibition is -1.87% in test [7]; -2.35% in [8]; -0.94% in test [9]; -3.17% in test [10]; -2.25% in test [11]; -3.54% in test [12]. Also, the inhibition in test [13] was -2.32%; in [14] it was -3.32%; in [15], -2.14%; in test [16], -6.2%; in test [17], -4.11%; in [18], 0.8%. The inhibition in test [19] is -0.83%; in test [20], -3.78%.

As to `Cc1cc(-c2ccco2)cc(C)c1/C=C/c1cncc(-c2nn[nH]n2)c1`, the inhibition in test [1] worked out at 1.08%; in test [2] it was 0.9%; in test [3], 2.3%; in test [4] it was 0.87%; in [5], 2.16%; in test [6], 0.49%. For the same compound, the inhibition is 1.75% in test [7]; 0.38% in test [8]; 2.54% in [9]; -0.91% in test [10]; -1.27% in test [11]; 0.48% in test [12]. In addition, the inhibition was 2.4% in test [13]; 0.53% in test [14]; 1.53% in test [15]; -2.45% in test [16]; -0.96% in [17]; -1.47% in [18]. The inhibition was -2.94% in [19] and 0.27% in test [20].

With `NC(=O)c1sc(-n2cnc3cc(C(F)(F)F)ccc32)cc1OCc1ccccc1Br`, the inhibition was determined as 0.89% in [1]; 1.52% in test [2]; 1.06% in [3]; 0.9% in [4]; 4.47% in [5]; 0.47% in test [6]. Also, the inhibition in test [7] is 2.92%; in test [8] it was 0.99%; in test [9], 3.19%; in test [10], -1.34%; in test [11], -2.44%; in test [12], 1.17%. The inhibition is 2.92% in test [13]; 0.88% in [14]; 2.08% in test [15]; -0.56% in [16]; -1.42% in test [17]; 0.89% in test [18]. Also, the inhibition in test [19] is 0.1%; in test [20] it was -0.27%.

On to `CCn1c(-c2nonc2N)nc2c(C#CC(C)(C)O)nc(O[C@@H](CN)c3ccccc3)cc21`, for which the inhibition in [1] was 4.43%; in [2], -0.48%; in [3], 9.88%; in [4], 4.13%; in test [5], 4.92%; in test [6], 2.07%. Besides, the inhibition in [7] was 4.12%; in [8], 2.92%; in test [9] it was 4.27%; in test [10], 3.62%; in [11], -0.03%; in test [12], 1.37%. Further, the inhibition in test [13] is 4.92%; in test [14], 2.41%; in test [15], 4.69%; in test [16] it was -4.5%; in test [17], 3.24%; in test [18] it was 10.2%. Besides, the inhibition was 56.3% in test [19] and -1.43% in [20].

Regarding `NS(=O)(=O)c1ccc(-c2ccc3c(NC(=O)C4CC4)n[nH]c3c2)cc1`, the inhibition in test [1] is 1.7%; in test [2], 0.52%; in [3], -0.19%; in test [4], 0.48%; in test [5], 5.13%; in [6], 2.91%. For the same compound, the inhibition in test [7] stood at 13.4%; in test [8], 2.18%; in test [9], 5.85%; in [10], 2.19%; in test [11] it was 5.48%; in test [12], 3.11%. Further, the inhibition stood at 6.7% in test [13]; 2.07% in [14]; 4.41% in test [15]; 13.7% in [16]; 46.3% in test [17]; 1.09% in test [18]. Further, the inhibition in test [19] is -0.2%; in [20] it was 0.84%.
